This note sets out measurements from PubChem BioAssay (NCI).

Test systems include HCT-15 colon; HT29 colon; SNB-75 CNS; U251 CNS; PC-3 prostate; SK-MEL-5 melanoma; UACC-62 melanoma; LOX IMVI melanoma; SK-MEL-28 melanoma; SNB-19 CNS.
Assay in all cases: NCI-60 one-dose screen, 48 h (100 = growth as untreated, 0 = no growth, -100 = all killed)
What all share (details): 10 µM unless noted

SMILES strings stand for the structures. Compounds without any hit were thinned out: in the full panel of roughly 83,000, 20% have a hit.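 Cells were grown in 96-well plates and exposed to the test compound at a single concentration for 48 hours; results are reported as percent growth, with values below 10 considered active.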 Values without a mark were called inactive. Active and inactive are the calls of the source.

Consider `CCCCCCNC(=O)Oc1ccc(/C(=C(\C)c2ccc(Cl)cc2)c2ccc(OCCN(C)C)cc2)cc1`, for which the growth in the experiment with HCT-15 colon was 7.58% (active); in the experiment on HT29 colon, 5.99% (active); with SNB-75 CNS, 75.8%; in the experiment on U251 CNS, 46%; with PC-3 prostate it was 56%; in the experiment with SK-MEL-5 melanoma, 47.9%. The growth in the experiment with UACC-62 melanoma was 84.7%; in the experiment on LOX IMVI melanoma, -67.8% (active); in the experiment on SK-MEL-28 melanoma it was 75%.
As to `CC(C)=CCC[C@](C)(O)[C@H]1CC[C@]2(C)[C@@H]1CC[C@@H]1[C@@]3(C)CCC(NC(=O)c4ccccc4C(=O)O)C(C)(C)[C@@H]3CC[C@]12C` (stereo partly drawn), the growth in the experiment with HCT-15 colon is 87.7%; in the experiment on HT29 colon, 75.5%; with SNB-75 CNS, 90.2%; in the experiment on SNB-19 CNS it was 86.3%; in the experiment on U251 CNS it was 88.6%; with PC-3 prostate, 81.5%. Moreover, the growth in the experiment with LOX IMVI melanoma was 84.3%; with SK-MEL-28 melanoma, 34.3%.
For `COc1ccc(/C(C)=C(\c2ccc(Cl)cc2)c2ccc(OCCN)cc2)cc1`, the growth with HCT-15 colon is 40.5%; in the experiment with HT29 colon, 0.975% (active); in the experiment on SNB-75 CNS, 88.9%; with U251 CNS it was 61.9%; in the experiment on PC-3 prostate it was 78.9%; in the experiment with SK-MEL-5 melanoma, 96.7%. Moreover, the growth in the experiment on UACC-62 melanoma is 98.5%; in the experiment on LOX IMVI melanoma, 0.915% (active); in the experiment with SK-MEL-28 melanoma it was 86.1%.
In the case of `O=C(c1ccc(O)cc1)[C@@H]1[C@@H]2CCCN2[C@@]2(C(=O)N(C(=O)c3ccc(F)cc3)c3ccccc32)[C@H]1c1ccc(F)cc1`, the growth in the experiment on HCT-15 colon was 86.6%; with HT29 colon it was 104%; in the experiment on SNB-75 CNS, 73.5%; in the experiment with SNB-19 CNS it was 93.3%; in the experiment on U251 CNS it was 94.3%; in the experiment with PC-3 prostate it was 78.3%. The growth was 75.4% in the experiment on UACC-62 melanoma and 99.2% with SK-MEL-28 melanoma.
With `CC1OC(O[C@@H]2[C@H](O)C(CO)OC(O[C@H]3COC(O[C@H]4CC[C@]5(C)[C@H]6CC[C@]78OC[C@@]9(CC[C@](C)(C=O)C[C@H]97)C(=O)C[C@@]8(C)[C@]6(C)CC[C@H]5C4(C)C)[C@@H](O)[C@@H]3O)[C@H]2OC2OC[C@@H](O)[C@@H](O)[C@@H]2O)[C@@H](O)[C@@H](O)[C@H]1O` (stereo partly drawn), the growth is 95.8% in the experiment with HCT-15 colon; 97.1% with HT29 colon; 81.4% in the experiment with SNB-75 CNS; 90.2% with SNB-19 CNS; 95.8% with U251 CNS; 81.4% in the experiment on PC-3 prostate. Besides, in the experiment with LOX IMVI melanoma, the growth was 88.1%.
Take `CC(C)c1nn(-c2ccccc2)c(N2CCCCC2)c1/C=N/NC(N)=S`: the growth with HCT-15 colon is 70.8%; in the experiment with HT29 colon it was 81.4%; with SNB-75 CNS, 61.6%; in the experiment with U251 CNS it was 97.9%; with PC-3 prostate, 82.5%; in the experiment on SK-MEL-5 melanoma, 87.5%. The growth in the experiment with UACC-62 melanoma is 92.5%; in the experiment with SK-MEL-28 melanoma, 109%.
For `C=C1C(=O)O[C@@H]2/C=C(/C)C3=CC(=O)[C@@](C)(C[C@H](OC(=O)/C(C)=C\C)[C@@H]12)O3`, the growth is -2.86% (active) with HCT-15 colon; -38.7% (active) with HT29 colon; 44.4% in the experiment on SNB-75 CNS; 64.4% in the experiment with SNB-19 CNS; 28.8% with U251 CNS; 36.6% in the experiment on PC-3 prostate. In the experiment with LOX IMVI melanoma, the growth is -44.8% (active).
Regarding `Cc1occc1-c1nc2s/c(=C\c3cn(-c4ccccc4)nc3-c3ccccc3)c(=O)n2n1`, the growth in the experiment on HCT-15 colon is 99.2%; in the experiment with HT29 colon, 101%; in the experiment on SNB-75 CNS, 84%; in the experiment with SNB-19 CNS, 96.8%; in the experiment with U251 CNS it was 97.1%; in the experiment on PC-3 prostate, 90.6%. Besides, the growth is 92.1% in the experiment with UACC-62 melanoma, 103% in the experiment on LOX IMVI melanoma and 101% in the experiment on SK-MEL-28 melanoma.
On to `COc1ccc(NC(=O)[C@H](C)NC(=O)OC(C)(C)C)cc1C(=O)Nc1cccc(-c2cc(=O)c3c(OC)c(OC)c(OC)cc3o2)c1`, for which the growth in the experiment on HCT-15 colon is 3.87% (active); in the experiment on HT29 colon, -10.5% (active); in the experiment on SNB-75 CNS, -18.3% (active); in the experiment on U251 CNS it was -34.1% (active); in the experiment on PC-3 prostate, -36.9% (active); with SK-MEL-5 melanoma, -91.1% (active). Moreover, the growth was -40.8% (active) in the experiment on UACC-62 melanoma, -73.7% (active) with LOX IMVI melanoma and 0.755% (active) in the experiment with SK-MEL-28 melanoma.
For `NS(=O)(=O)c1ccc(Nc2nc(N/N=C/c3ccc(C(F)(F)F)cc3)nc(Nc3ccccc3)n2)cc1`, the growth in the experiment with HCT-15 colon was 31.3%; in the experiment with HT29 colon, 11.4%; with SNB-75 CNS, 42%; in the experiment with U251 CNS, 18.6%; in the experiment with PC-3 prostate, 14.4%; in the experiment with SK-MEL-5 melanoma, 34.5%. Besides, the growth is 14.9% in the experiment with UACC-62 melanoma and 9.92% (active) in the experiment with LOX IMVI melanoma.
As for `CCn1c2ccc(/C=N/NS(=O)(=O)CCN(C)C)cc2c2cc(/C=N/NS(=O)(=O)CCN(C)C)ccc21`, the growth with HCT-15 colon was 108%; with HT29 colon, 103%; in the experiment with SNB-75 CNS, 107%; in the experiment with U251 CNS it was 99.8%; in the experiment on PC-3 prostate it was 100%; with SK-MEL-5 melanoma it was -96.7% (active). The results for the growth in the experiment on UACC-62 melanoma, in the experiment with LOX IMVI melanoma and in the experiment with SK-MEL-28 melanoma were 98.6%, 98.6% and 106%, respectively.
Consider `C=C(C)C(=O)O[C@H]1C[C@@]2(C)OC(=CC2=O)/C(C)=C\[C@H]2OC(=O)C(=C)[C@H]12`, for which the growth was 1.22% (active) in the experiment on HCT-15 colon; 1.99% (active) in the experiment with HT29 colon; 33.3% in the experiment with SNB-75 CNS; 49.1% in the experiment with SNB-19 CNS; 6.75% (active) with U251 CNS; -2.26% (active) with PC-3 prostate. Moreover, in the experiment on LOX IMVI melanoma, the growth was -58.6% (active).
